About 1,400 (58%) of roughly 2,400 compounds were called active. So high a share suggests a set chosen from earlier hits. Some of the results follow. A number with no mark means an inactive call.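 The calls were made as follows: active = inhibition of 30% or more at any tested dose; inconclusive = primary hits over the limit that were never retested; inactive = the rest.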
Experiment: coupled detection enzyme interference, dose response, artefact control for MgcRacGAP inhibitor project, biochemical, coupled enzyme counter-screen (AID 624351);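 also: signal is the ADP detection kit reading of free GDP without any GAP enzyme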;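 as to inhibition: 0% = median positive control wells and 100% = median negative control wells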
Conditions: ADP Hunter coupled enzyme counter-screen, fluorescence, no MgcRacGAP; series mostly up to 80 µM; inhibition: at the top concentration
With `Cc1cc(OCCCN2CCN(Cc3ccccc3)CC2)ccc1[N+](=O)[O-]` the “inhibition” value was 24.2%. In the case of `CCOC(=O)Nc1ccc(OC(=O)Oc2ccc(NC(=O)OCC)cc2)cc1`, the IC50 is reported as 41.3 µM (active). For `O=C(C[n+]1ccccc1)N/N=C/c1ccc(O)cc1`, the IC50 was 81.2 µM (active). For `COc1cccc(OC)c1OCCCCN1CCCC1`, the “inhibition” value was 17.8%. With `COc1cc(/C=C/C(=O)OCC(=O)N(C)Cc2ccccc2)ccc1O` the IC50 was 34.7 µM (active). For `COc1cc(/C=C/C(=O)OCC(=O)c2ccc(OC(F)F)cc2)ccc1O`, the IC50 was 58.2 µM (active). With `COc1cc(/C=C2\C(=O)N(c3cccc(C(=O)O)c3)N=C2C)ccc1OCc1ccccc1` the “inhibition” value was 3.07%. For `CN(C)c1ccc(Nc2ccc([N+](=O)[O-])cn2)cc1`, the IC50 was 70.9 µM (active). For `COc1cccc(CNc2ccc3[nH]c(=O)[nH]c3c2)c1OCc1ccccc1Cl`, the IC50 was 83.9 µM (active). For `CN(C)c1cc(NC(=O)CN2CCCC2)c2ccccc2n1`, the “inhibition” value was 28.4%. With `COc1cc(C)c(N)cc1C(C)C` the IC50 was 34.2 µM (active). For `COc1cc(/C=N/NC(=O)NC23CC4CC(CC(C4)C2)C3)ccc1O`, the IC50 was 56.2 µM (active). For `COc1ccccc1COCC(O)CNCC1(N2CCCCC2)CCCCC1` (centres undefined), the “inhibition” value was 19.2%. In the case of `COc1ccc(NC(=O)c2cc3ccc(O)cc3o/c2=N\O)cc1`, the IC50 is reported as 57.4 µM (active). For `C/C(=C\C(=O)c1cccnc1)Nc1ccc(O)cc1`, the IC50 was 13.6 µM (active). In the case of `c1ccc(-c2ccccc2OCCOCCN2CCOCC2)cc1`, the “inhibition” value is reported as 28%. With `O=C1N/C(=C\c2ccc(O)cc2)C(O)=C1C=NCc1ccccc1` the IC50 was 16 µM (active). For `CCC(c1nnnn1Cc1ccccc1)N1CCN(c2ccc(OC)cc2)CC1` (centres undefined), the “inhibition” value was 21.9%. With `COc1cccc(C(=O)N2CCN(C3CCCCC3)CC2)c1` the “inhibition” value was 11.9%. With `C=CCc1cc(C)ccc1OCCCn1ccnc1` the “inhibition” value was 24.9%. For `CC/C(=N\O)c1ccc(O)c(OC)c1`, the IC50 was 61.2 µM (active). With `C=C1c2cccc(O)c2C(O)=C2C(=O)[C@]3(O)C(O)=C(C(N)=O)C(=O)[C@@H](N(C)C)[C@@H]3[C@@H](O)[C@H]12` the “inhibition” value was -38.6%. For `COc1cc(/C=C2\SC(=Nc3ccc(Cl)c(C(=O)O)c3)NC2=O)c(Br)c(Br)c1O`, the IC50 was 37.5 µM (active). With `Cc1ccc(N2C(S)=C(C#N)C(=O)NC23CCCCC3)cc1` the “inhibition” value was 4.43%. With `CC(=O)Nc1cccc2cc(O)ccc12` the IC50 was 35.8 µM (active). In the case of `Cc1cc(-c2ccccc2)nc(N/N=C/c2ccc(O)cc2)n1`, the IC50 is reported as 31.6 µM (active). For `Clc1cccc(-c2ccc(C=Nc3ccc(N4CCOCC4)cc3)o2)c1Cl`, the IC50 was 14.8 µM (active). With `O=c1oc(-c2ccc(O)c(O)c2)cc2cc(O)cc(O)c12` the IC50 was 23 µM (active). For `COc1cccc(CN2CCN(Cc3cccc(Oc4ccccc4)c3)CC2)c1OC`, the “inhibition” value was 6.39%.

Source: PubChem BioAssay AID624351 (Southern Research Specialized Biocontainment Screening …, 2012)
